In PubChem BioAssay AID382 (SGCOxCompounds, 2006):
The source made the active and inactive calls. No rule for the calls is given here.

target: Dual specificity protein kinase CLK1 (Homo sapiens) (UniProt P49759); assay: CLK1 binders by thermal stabilization, biophysical, recombinant human kinase, DSF (AID 382); settings: at 10 µM, protein 2 µM, buffer 10 mM HEPES, NaCl 150 mM, hits give high values
Sequence (P49759 whole entry, looked up): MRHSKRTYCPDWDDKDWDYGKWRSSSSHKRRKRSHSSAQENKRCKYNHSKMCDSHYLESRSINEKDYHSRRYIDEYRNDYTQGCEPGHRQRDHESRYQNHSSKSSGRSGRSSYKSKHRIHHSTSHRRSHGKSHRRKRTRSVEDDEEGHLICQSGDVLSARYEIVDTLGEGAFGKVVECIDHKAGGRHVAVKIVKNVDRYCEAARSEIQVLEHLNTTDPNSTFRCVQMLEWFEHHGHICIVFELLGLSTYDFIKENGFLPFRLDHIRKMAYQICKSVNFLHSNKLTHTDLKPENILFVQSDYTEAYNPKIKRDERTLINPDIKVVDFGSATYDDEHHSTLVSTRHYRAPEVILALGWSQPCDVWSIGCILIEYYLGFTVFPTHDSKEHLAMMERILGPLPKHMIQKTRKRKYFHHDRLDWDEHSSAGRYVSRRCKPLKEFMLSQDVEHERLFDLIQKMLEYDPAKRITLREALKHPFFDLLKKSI

Tm shift, active:
CC(C)C(CO)Nc1nc(Nc2cccc(Cl)c2)c2ncn(C(C)C)c2n1 (stereo unspecified) 6.23 Celsius
O=c1c(O)c(-c2cc(O)c(O)c(O)c2)oc2cc(O)cc(O)c12 6.89 Celsius
O=c1cc(-c2ccccc2)oc2cc(O)c(O)c(O)c12 4.05 Celsius
O=c1c(-c2ccc(O)cc2)coc2cc(O)cc(O)c12 3.77 Celsius
O=Nc1c(-c2c(O)[nH]c3ccc(S(O)(O)O)cc23)[nH]c2ccccc12 3.64 Celsius
O=c1cc(-c2ccc(O)cc2)oc2cc(O)cc(O)c12 5.94 Celsius
O=Nc1c(-c2c(O)[nH]c3ccccc23)[nH]c2ccccc12 3.59 Celsius
O=C1C(=O)C(c2cccc(O)c2)Oc2ccccc21 (stereo unspecified) 3.88 Celsius
O=c1cc(-c2ccccc2)oc2cc(O)cc(O)c12 5.03 Celsius
O=C1C(=O)C(c2cc(O)c(O)c(O)c2)Oc2cc(O)cc(O)c21 (stereo unspecified) 6.4 Celsius
O=C1NC(=O)C(c2c[nH]c3ccccc23)=C1c1c[nH]c2ccccc12 4.13 Celsius
